The text below walks through data of PubChem BioAssay (Tox21).

Several values for one entry are separate records, joined by “and”; a condition that tells them apart may be missing. Equal values may be shown once. Results filed as inconclusive are left out. The source holds several records for some structures; these can differ, active in one and inactive in another. Activity calls are given as the source filed them. Unless noted, calls follow the shape of the dose curve; as a rule, active = well fitted curve in the direction sought with a large enough effect in the repeat runs; inconclusive = weak or mixed curves; inactive = no such curve, though single readings can be large; an effect the other way counts as inactive or inconclusive.

A short description of assay [1]: qHTS assay to test for compound auto fluorescence at 535 nm (green) in HEK293 cells (AID 720680). (In qHTS, concentration-response curves come from the screen itself.)
The nature of assay [2]: qHTS assay to test for compound auto fluorescence at 460 nm (blue) in HEK293 cell free culture (AID 720681). The method, boiled down:
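Blue fluorescence (Ex 405/Em 460 nm, triamterene-equivalent) was read immediately after pin transfer of compound or DMSO into medium (DMEM, 10% FBS) without cells.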

Assay [3] in a line: qHTS assay to test for compound auto fluorescence at 535 nm (green) in HEK293 cell free culture (AID 720682). The procedure, abridged:
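No cells present: wells hold DMEM supplemented with 10% FBS, into which compound or vehicle is pinned. Green emission is then recorded (485 nm excitation, 535 nm emission) and scaled to fluorescein.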

The nature of assay [4]: qHTS assay to test for compound auto fluorescence at 590 nm (red) in HEK293 cell free culture (AID 720683). The method, boiled down:
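Red-channel autofluorescence of compounds in culture medium (DMEM, 10% FBS), no cells, measured at 540/590 nm. Rose Bengal sodium is the reference fluorophore for equivalence.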

Assay [5] in a line: qHTS assay to test for compound auto fluorescence at 590 nm (red) in HepG2 cell free culture (AID 720684). The method, boiled down:
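No cells present: MEM + 10% FBS only. Compound pinned in, red label read (540/590 nm). Activity = fluorescence equivalent to Rose Bengal sodium.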

A short description of assay [6]: qHTS assay to test for compound auto fluorescence at 460 nm (blue) in HepG2 cell free culture (AID 720685). The procedure, abridged:
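Cell-free plates of MEM plus 10% FBS received 23 nL compound or DMSO vehicle; blue-channel (405/460 nm) intensity scored against triamterene as reference fluorophore.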

Assay [7] can be described thus: qHTS assay to test for compound auto fluorescence at 535 nm (green) in HepG2 cell free culture (AID 720686).
Assay [8] can be described thus: qHTS assay to test for compound auto fluorescence at 460 nm (blue) in HepG2 cells (AID 720687). The method, boiled down:
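Blue-channel autofluorescence (Ex/Em 405/460 nm, triamterene-equivalent) was measured after 1 hr compound exposure at 37 C, 5% CO2. Cells were HepG2, plated overnight at 37 C in MEM plus 10% FBS.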

The target in assay [9] is Glucocorticoid receptor (Homo sapiens) (UniProt P04150). Nature of the assay: qHTS assay to identify small molecule agonists of the glucocorticoid receptor (GR) signaling pathway (AID 720691; active = well fitted activation curve with a large enough effect in the signal ratio in the repeat runs, not every such curve was filed as active; the % refers to the signal ratio). The method, boiled down: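 Agonist-mode qHTS in HeLa cells stably expressing a glucocorticoid-response-element beta-lactamase reporter. Fluorescence intensity read with FRET substrate (2 h, room temperature) after 18 h compound treatment at 37 C.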
Glucocorticoid receptor (Homo sapiens), sequence (P04150 whole entry, looked up): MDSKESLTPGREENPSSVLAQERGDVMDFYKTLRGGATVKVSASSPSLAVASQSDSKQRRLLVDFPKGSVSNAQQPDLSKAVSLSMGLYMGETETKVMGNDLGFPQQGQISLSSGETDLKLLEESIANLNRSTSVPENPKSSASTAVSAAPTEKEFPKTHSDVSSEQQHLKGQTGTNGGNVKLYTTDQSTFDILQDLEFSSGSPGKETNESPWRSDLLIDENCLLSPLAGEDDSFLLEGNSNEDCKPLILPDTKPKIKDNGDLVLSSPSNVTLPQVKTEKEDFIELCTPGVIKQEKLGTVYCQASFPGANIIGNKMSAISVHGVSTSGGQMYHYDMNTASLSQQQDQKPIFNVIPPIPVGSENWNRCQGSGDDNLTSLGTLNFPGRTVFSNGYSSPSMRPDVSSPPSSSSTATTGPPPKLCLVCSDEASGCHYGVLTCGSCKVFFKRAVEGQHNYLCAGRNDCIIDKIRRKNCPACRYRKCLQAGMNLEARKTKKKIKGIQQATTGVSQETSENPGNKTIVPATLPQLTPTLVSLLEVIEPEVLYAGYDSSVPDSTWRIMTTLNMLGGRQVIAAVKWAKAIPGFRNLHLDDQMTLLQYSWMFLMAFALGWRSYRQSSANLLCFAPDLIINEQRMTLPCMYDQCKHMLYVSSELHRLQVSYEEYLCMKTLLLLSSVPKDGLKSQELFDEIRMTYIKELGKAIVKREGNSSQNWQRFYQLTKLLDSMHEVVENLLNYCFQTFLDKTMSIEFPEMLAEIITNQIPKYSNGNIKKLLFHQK

A short description of assay [10]: qHTS assay to identify small molecule antagonists of the glucocorticoid receptor (GR) signaling pathway - cell viability counter screen (AID 720693). Also: nearly all actives have a fitted effect of over 55% in size. Also: potency is read from the fitted curve at half-maximal effect.
Assay [11] can be described thus: qHTS assay for identifying genotoxic compounds that show differential cytotoxicity against isogenic chicken DT40 cell lines with known DNA damage response pathways - wild type cell line (AID 743012). Also: nearly all actives have a fitted effect of over 60% in size. Also: potency is read from the fitted curve at half-maximal effect. The method, boiled down:
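Viability by ATP luminescence (CellTiter-Glo, 30 min RT) after 40 h compound treatment at 37 C/5% CO2, using 300 parental DNA repair-proficient DT40 cells per well.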

A short description of assay [12]: qHTS assay for identifying genotoxic compounds that show differential cytotoxicity against isogenic chicken DT40 cell lines with known DNA damage response pathways - Rev3 mutant cell line (AID 743014). Also: nearly all actives have a fitted effect of over 55% in size. Also: potency is read from the fitted curve at half-maximal effect.
Assay [13] can be described thus: qHTS assay for identifying genotoxic compounds that show differential cytotoxicity against isogenic chicken DT40 cell lines with known DNA damage response pathways - Rad54/Ku70 mutant cell line (AID 743015). Also: nearly all actives have a fitted effect of over 60% in size. Also: potency is read from the fitted curve at half-maximal effect.
Assay [14] is described as follows: qHTS assay to identify small molecule antagonists of the androgen receptor (AR) signaling pathway using the MDA cell line - cell viability counter screen (AID 743041; also: nearly all actives have a fitted effect of over 45% in size; also: potency is read from the fitted curve at half-maximal effect). The procedure, abridged: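 Using the breast carcinoma line MDA-kb2 AR-luc, test chemicals were co-incubated with R1881 for 16 h; CellTiter-Fluor reagent, added at 15.5 h, provided a fluorescence measure of live cells.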

The nature of assay [15]: qHTS assay to identify small molecule antagonists of the androgen receptor (AR) signaling pathway - cell viability counter screen (AID 743033; also: nearly all actives have a fitted effect of over 45% in size; also: potency is read from the fitted curve at half-maximal effect).
The target in assay [16] is Androgen receptor (Homo sapiens) (UniProt P10275). The assay can be described thus: qHTS assay to identify small molecule antagonists of the androgen receptor (AR) signaling pathway (AID 743035; active = well fitted inhibition curve with a large enough effect in the signal ratio in the repeat runs, not every such curve was filed as active; the % refers to the signal ratio). The method, boiled down: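 Antagonist mode: AR-bla HEK293 cells co-treated with test compounds and agonist R1881 for 16 h at 37C, 5% CO2. Beta-lactamase activity read as FRET fluorescence after 2 h room-temperature substrate loading.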
Androgen receptor (Homo sapiens), sequence (P10275 whole entry, looked up): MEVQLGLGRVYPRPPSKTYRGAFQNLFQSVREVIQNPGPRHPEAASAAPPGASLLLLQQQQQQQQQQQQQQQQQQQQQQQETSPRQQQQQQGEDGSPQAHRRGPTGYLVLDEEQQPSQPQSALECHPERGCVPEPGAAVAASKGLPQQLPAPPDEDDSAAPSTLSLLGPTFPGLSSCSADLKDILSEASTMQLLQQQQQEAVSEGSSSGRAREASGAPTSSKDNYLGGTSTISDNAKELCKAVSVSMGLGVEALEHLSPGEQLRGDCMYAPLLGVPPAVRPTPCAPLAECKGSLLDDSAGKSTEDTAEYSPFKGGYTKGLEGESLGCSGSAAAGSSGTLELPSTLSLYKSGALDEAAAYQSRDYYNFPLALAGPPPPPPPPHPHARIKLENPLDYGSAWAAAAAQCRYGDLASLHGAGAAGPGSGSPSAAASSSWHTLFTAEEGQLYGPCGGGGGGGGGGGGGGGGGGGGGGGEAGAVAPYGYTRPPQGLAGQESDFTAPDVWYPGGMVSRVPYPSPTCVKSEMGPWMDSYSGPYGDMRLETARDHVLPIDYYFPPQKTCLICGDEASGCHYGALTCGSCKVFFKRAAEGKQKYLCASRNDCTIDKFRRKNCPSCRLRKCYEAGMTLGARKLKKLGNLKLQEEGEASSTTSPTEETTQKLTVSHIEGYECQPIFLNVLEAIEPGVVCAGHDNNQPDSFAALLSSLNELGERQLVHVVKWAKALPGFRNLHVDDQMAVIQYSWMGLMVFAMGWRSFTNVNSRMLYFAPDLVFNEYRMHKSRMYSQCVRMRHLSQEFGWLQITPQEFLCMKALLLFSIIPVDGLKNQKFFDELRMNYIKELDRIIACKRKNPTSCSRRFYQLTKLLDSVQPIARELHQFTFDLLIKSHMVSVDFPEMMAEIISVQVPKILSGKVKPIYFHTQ

Assay [17] shares this target. The assay can be described thus: qHTS assay to identify small molecule antagonists of the androgen receptor (AR) signaling pathway using the MDA cell line (AID 743042; also: nearly all actives have a fitted effect of over 55% in size). The procedure, abridged: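 Antagonist mode: compounds plus R1881 agonist added to MDA-kb2 AR-luc cells, incubated 16 h at 37C. Luciferase reporter luminescence quantified, with multiplexed CellTiter-Fluor readout for cell viability.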

For assay [18] the target is unchanged. Nature of the assay: qHTS assay to identify small molecule agonists of the androgen receptor (AR) signaling pathway (AID 743036; active = well fitted activation curve with a large enough effect in the signal ratio in the repeat runs, with a control signal flat, not every such curve was filed as active; the % refers to the signal ratio). The method, boiled down:
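Quantitative HTS of the Tox21 10K library in HEK293 cells bearing a stably integrated UAS-controlled beta-lactamase reporter. Compound exposure lasted 16 h at 37C. Reporter activity was detected by FRET substrate fluorescence after 2 h at room temperature.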

For assay [19] the target is unchanged. The assay can be described thus: qHTS assay to identify small molecule agonists of the androgen receptor (AR) signaling pathway using the MDA cell line (AID 743040; also: nearly all actives have a fitted effect of over 20% in size). The procedure, abridged: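 Stable MMTV-luciferase reporter in MDA-kb2 cells; note the promoter carries GR as well as AR response elements. 16 h compound treatment, 37C, 0% CO2; ONE-Glo luminescence endpoint.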

Assay [20] deals with Glucocorticoid receptor (Homo sapiens) (UniProt P04150). Nature of the assay: qHTS assay to identify small molecule antagonists of the glucocorticoid receptor (GR) signaling pathway (AID 720692; active = well fitted inhibition curve with a large enough effect in the signal ratio in the repeat runs, not every such curve was filed as active; the % refers to the signal ratio). The method, boiled down: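 Inhibition of dexamethasone-driven (5 nM final) beta-lactamase expression was measured in GRE-reporter HeLa cells over 18 h at 37C. Fluorescence was read after 2 h with the B/G FRET substrate at room temperature.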
% is scaled to controls: 0 for no effect and ±100 for the full control effect.

Regarding `O=S(=O)(O)c1ccc(N=Nc2c(O)ccc3ccccc23)cc1`, the Potency entry in [1], in assay [2], in [3], in assay [4], in assay [5] and in assay [6] was “inactive” each time. Also, the Potency result in assay [7], in assay [8], in assay [9] and in [10] was “inactive” in each case. Also, the Potency in assay [11] was 61.1 µM (active); in assay [12] it was 30.6 µM (active); in assay [13] it was 54.5 µM (active); in [14] it was 27.3 µM (active).

With `[Cu+]`, the Potency result in assay [1], in assay [2], in [3], in [4], in assay [5] and in assay [6] was “inactive” each time. Further, the Potency result in assay [7], in assay [8], in assay [10], in assay [15] and in assay [14] was “inactive” in each case. Moreover, the Potency in [11] was 54.5 µM (active); in assay [13], 30.6 µM (active).

`OC12N=C(c3ccccc3)SC1Cc1cc(Cl)ccc12` (stereo not drawn): the Potency entry in assay [1], in assay [2], in [3], in assay [4], in [5] and in [6] was “inactive” throughout. The Potency entry in assay [7], in assay [8], in assay [10] and in assay [14] was “inactive” in each case. The Potency in assay [12] is 68.6 µM (active); in assay [13], 43.3 µM (active).

Consider `Cc1c(C)c2c(c(C)c1O)CC[C@@](C)(CCC[C@H](C)CCC[C@H](C)CCCC(C)C)O2`, for which the Potency entry in assay [1], in assay [2], in assay [3], in [4], in assay [5] and in assay [6] was “inactive” each time. For the same compound, the Potency entry in [7], in assay [8], in assay [9], in assay [10], in [11] and in [12] was “inactive” throughout. Further, the Potency entry in [13], in [15] and in assay [14] was “inactive” each time.

On to `COC(=O)C1=C(C)NC(C)=C(C(=O)OCCN2CCN(C(c3ccccc3)c3ccccc3)CC2)C1c1cccc([N+](=O)[O-])c1` (stereo not drawn), for which the Potency entry in assay [1], in assay [2], in assay [3], in assay [4], in [5] and in [6] was “inactive” in each case. The Potency entry in assay [7], in assay [8] and in assay [9] was “inactive” each time. Besides, the figures for the Potency in assay [11], in assay [12] and in [13] were 5.31 µM (active), 8.41 µM (active) and 6.68 µM (active), respectively.

For the compound `CCO[C@@H]1O[C@H](C(COCc2ccccc2)OCc2ccccc2)[C@H](OCc2ccccc2)[C@H]1O` (stereo partly drawn), the fluorescence, % of fluorescein in [1] was -0.012% [at 18.6 µM] (inactive). The fluorescence, % of fluorescent control in [2] is 0.118% [at 18.6 µM] (inactive); in assay [4] it was -0.0196% [at 18.6 µM] (inactive); in assay [6], -0.0414% [at 18.6 µM] (inactive); in assay [8], -0.0213% [at 18.6 µM] (inactive). The activity change in assay [3] was -0.0677% [at 18.6 µM, stronger effect = higher value] (inactive). In addition, the fluorescence, % of Rose Bengal in assay [5] is -0.0599% [at 18.6 µM] (inactive). Besides, in [7], the fluorescence, % of fluorescein control was -0.102% [at 18.6 µM] (inactive). In addition, the Potency result in [9], in assay [10], in assay [15] and in [14] was “inactive” throughout. The Potency in assay [13] was 14.3 µM (active).

As for `CCCCCCCCCCCCOC(=O)c1ccc(O)cc1`, the Potency entry in assay [1], in assay [2], in assay [3], in [4], in [5] and in assay [6] was “inactive” each time. The Potency entry in assay [7], in assay [8], in assay [11], in [12], in [15] and in assay [16] was “inactive” in each case. Further, the Potency entry in [17] was “inactive”. Further, in [10], the Potency is 24.7 µM (active).

As for `CN(C)Cc1cc(C(C)(C)C)c(O)c(C(C)(C)C)c1`, the Potency entry in assay [1], in [2], in assay [3], in assay [4], in assay [5] and in assay [6] was “inactive” throughout. Further, the Potency result in assay [7], in assay [8], in assay [9] and in [10] was “inactive” throughout. Moreover, the Potency in [12] and in assay [13] was 17.2 µM (active) each time.

As for `C[Si](Cl)(c1ccccc1)c1ccccc1`, the Potency result in assay [1], in assay [2], in [3], in assay [4], in [5] and in [6] was “inactive” in each case. Also, the Potency entry in [7], in assay [8], in [9], in assay [10], in assay [15] and in [14] was “inactive” each time.

With `Cc1c(C)c2c(c(C)c1OC(=O)c1cccnc1)CC[C@@](C)(CCC[C@H](C)CCC[C@H](C)CCCC(C)C)O2`, the Potency entry in [1], in [2], in assay [3], in assay [4], in assay [5] and in assay [6] was “inactive” each time. The Potency entry in [7], in [8], in assay [10], in assay [11], in assay [15] and in assay [14] was “inactive” in each case.

Take `Oc1c(I)cc(Cl)c2cccnc12`: the Potency entry in assay [1], in [2], in assay [3], in [4], in assay [5] and in assay [6] was “inactive” throughout. In addition, the Potency result in assay [7], in assay [8], in [10], in [16], in assay [18] and in assay [14] was “inactive” in each case. Besides, the Potency entry in assay [17] was “inactive”. Moreover, the Potency in assay [11] is 18.8 µM (active) and 15.3 µM (active); in [15], “inactive and 17.3 µM (active)”. In assay [19], the outcome was inactive.

With `COCCOc1cc2cc(C(=O)NC3CCN(C(C)C)CC3)n(CC(=O)Nc3ccc(Cl)cn3)c2cn1`, the Potency result in assay [1], in assay [2], in assay [3], in [5], in assay [6] and in assay [7] was “inactive” throughout. Further, the Potency entry in assay [8], in assay [9], in assay [20], in assay [10], in [12] and in assay [15] was “inactive” throughout. In addition, the Potency entry in assay [14] was “inactive”.

Take `CCCCN(CCCC)CC(O)c1cc(Cl)cc2c1-c1ccc(Cl)cc1/C2=C/c1ccc(Cl)cc1` (stereo not drawn): the Potency result in assay [1], in assay [2], in assay [3], in assay [5], in assay [6] and in [7] was “inactive” each time. The Potency entry in assay [8], in assay [9], in assay [10] and in assay [15] was “inactive” throughout.

Take `Cc1cc(C)c(/C=C2\C(=O)Nc3ccccc32)[nH]1`: the Potency result in [1], in assay [2], in assay [3], in [4], in assay [5] and in assay [6] was “inactive” each time. Further, the Potency result in [8], in assay [11], in [15], in [16], in assay [14] and in assay [17] was “inactive” each time. Moreover, in [19], the compound was classed as inactive.

Consider `O=C1CCc2cc(OCCCCc3nnnn3C3CCCCC3)ccc2N1`, for which the Potency result in [1], in assay [2], in assay [3], in [5], in assay [6] and in assay [7] was “inactive” in each case. Moreover, the Potency entry in [8], in assay [9], in assay [10], in assay [12], in assay [15] and in assay [14] was “inactive” each time.
